The record followed here is PubChem BioAssay.

The nature of test [1]: inhibitors of TNFa-induced NFkB p65 translocation, primary screen, imaging, HUVEC, MLSMR starter and 10KST1 sets (AID 438;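 active means inhibition above 20% together with a positive visual image hit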;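 further: compound added about 3h40 before a 20 min TNFalpha stimulation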;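 on inhibition: signal is the nuclear over cytoplasmic p65 intensity ratio per well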). The settings on record: HUVEC TNFa-induced p65 nuclear translocation; cell count: measured here: nuclei count (cytotoxicity indicator), at 2.08 µM; inhibition: at 2 µM, stronger effect = higher value, 0% TNFa-plus-vehicle, 100% no-TNFa wells.
A short description of test [2]: inhibitors of mutant huntingtin aggregation, primary screen, imaging, exon1htt(103Q)mCFP cells, high-content imaging (AID 483;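 active means visual image review flags a hit and inhibition of aggregation exceeds 20%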;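 further: compound exposure lasted 3 days before fixation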;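 on nuclei count: percent of the per-plate median nuclei count of sample wells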). The settings on record: exon1htt(103Q)mCFP cell line, aggregate imaging, at 2 µM; inhibition of aggregation: stronger effect = higher value; nuclei count: measured here: cell count, toxicity.
A short description of test [3]: inhibitors of E-selectin induction by TNFa, primary screen, imaging, HUVEC, immunofluorescence, MLSMR starter and 10KST1 sets (AID 487;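 active means visually confirmed hit in the image check and inhibition above 20%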;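 on inhibition: signal is fraction of cell area covered by stained E-selectin grains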;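 on nuclei count: 100% = median nuclei count of all wells on the same plate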). The settings on record: HUVEC TNFalpha-induced E-selectin immunofluorescence imaging, at 2 µM; inhibition: stronger effect = higher value; nuclei count: measured here: cell number, toxicity.
A short description of test [4]: DUSP6 inhibitors restoring Erk phosphorylation by chemical complementation, primary imaging in DUSP6-transfected HeLa (AID 609;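 active means compounds giving at least 50% inhibition in the cell-based MKP-3 phosphatase rescue imaging test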;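 on inhibition: phospho-Erk level distribution per well compared with pooled transfected vehicle control wells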). The following applies: HeLa MKP-3 transfected, phospho-Erk imaging KS statistic, at 10 µM, cells stimulated with TPA for 15 min.
Test [5] concerns the target Dual specificity protein phosphatase 6 (Homo sapiens) (UniProt Q16828). The test is described as above. The settings on record: HeLa MKP-3 transfected, phospho-Erk imaging KS statistic; at 10 µM; stronger effect = higher value; cells stimulated with TPA for 15 min.
The target in test [6] is Voltage-gated potassium channel subunit beta-2 (Rattus norvegicus) (UniProt P62483). Kind of test: KvBeta enzyme negative modulators, primary screen, biochemical, NADPH fluorescence (AID 622;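 active means fluorescence slope higher than the sample average by over 3 SD, cut at about -0.22 in these data, passing the limit was not always enough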;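 further: slope of raw intensity against log time taken from 70 to 1610 s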). The following applies: recombinant KvBeta, 4-cyanobenzaldehyde reduction, at 10 µM, stronger effect = higher value.
Voltage-gated potassium channel subunit beta-2 (Rattus norvegicus), sequence (P62483 whole entry, looked up): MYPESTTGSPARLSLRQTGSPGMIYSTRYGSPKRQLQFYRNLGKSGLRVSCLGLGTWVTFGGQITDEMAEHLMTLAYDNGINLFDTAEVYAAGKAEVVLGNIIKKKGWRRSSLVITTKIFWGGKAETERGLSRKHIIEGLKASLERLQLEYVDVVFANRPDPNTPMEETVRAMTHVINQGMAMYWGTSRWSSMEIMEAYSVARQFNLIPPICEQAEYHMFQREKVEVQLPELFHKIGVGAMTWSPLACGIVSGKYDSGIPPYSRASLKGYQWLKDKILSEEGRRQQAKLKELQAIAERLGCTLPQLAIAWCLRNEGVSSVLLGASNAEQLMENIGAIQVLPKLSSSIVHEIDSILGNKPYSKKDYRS
The target is the same in test [7]. Description: KvBeta positive modulators, primary screen, biochemical, NADPH fluorescence (AID 623;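 active means NADPH fluorescence slope more negative than the mean of all samples by about 3 SD, 99.7% confidence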;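 further: fluorescence intensity change per second fitted from 20 to 320 s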). The settings on record: Recombinant KvBeta, NADPH fluorescence decrease slope, 10 min; at 10 µM; stronger effect = lower value.
In test [8] the target is Alpha-2C adrenergic receptor (Homo sapiens) (UniProt P18825). Description: modulators of alpha2C/GIRK thallium flux, primary screen, cell-based, HEK293 alpha2C/GIRK1/2 (AID 624;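 active means fluorescence slope after compound addition differing from the mean of all screened samples at 99.7% confidence, in either direction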;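 further: slope of fluorescence ratio to pre-addition baseline per second over 15 to 24 s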). The settings on record: thallium flux BTC fluorescence, at 10 µM, actives lie on both sides.
Alpha-2C adrenergic receptor (Homo sapiens), sequence (P18825 whole entry, looked up): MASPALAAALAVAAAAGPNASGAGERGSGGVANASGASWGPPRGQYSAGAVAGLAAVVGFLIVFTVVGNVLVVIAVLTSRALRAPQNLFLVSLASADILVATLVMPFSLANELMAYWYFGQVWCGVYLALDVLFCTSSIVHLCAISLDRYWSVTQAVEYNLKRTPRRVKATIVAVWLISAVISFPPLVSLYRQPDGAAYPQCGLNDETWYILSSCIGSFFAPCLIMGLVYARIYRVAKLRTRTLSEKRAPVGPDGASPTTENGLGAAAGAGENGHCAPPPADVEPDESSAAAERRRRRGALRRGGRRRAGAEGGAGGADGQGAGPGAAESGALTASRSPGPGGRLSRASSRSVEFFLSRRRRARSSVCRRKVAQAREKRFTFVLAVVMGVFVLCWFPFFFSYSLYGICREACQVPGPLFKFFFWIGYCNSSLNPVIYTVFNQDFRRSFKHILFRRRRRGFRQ
The nature of test [9]: inhibitors of larval lipid processing in zebrafish, primary screen, whole organism, PED6 fluorescence, gall bladder and intestine (AID 686;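 active means a full or partial loss of lipid-probe fluorescence in the fish gall bladder, intestine or both, judged by eye; inactive means no fluorescence loss, or compound toxic to the fish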;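 further: larvae 5 to 7 days old with five fish per well; signal comes from phospholipase A2 cleavage of quenched PED6 carried via bile; overnight exposure to compound and PED6 before scoring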). The following applies: Zebrafish larvae PED6 lipid processing, fluorescence scoring; screened at 20 µM (by protocol).
Test [10] is described as follows: inhibitors of Chlamydomonas gravitaxis, primary screen, whole organism, Chlamydomonas reinhardtii, WT vs cilia-less mutant, absorbance, 96-well (AID 463189).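 Further: 0% = wild type cc124 cells in DMSO and 100% = ciliumless bld1 mutant cells.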 The following applies: OD600 absorbance, 2 days, at 10 µM, stronger effect = higher value.
The nature of test [11]: inhibitors of Sendai virus-induced IRF3 signaling, primary screen, TLR/RLR signaling modifier project, cell-based, Sendai virus stimulus, luciferase, 10K MLSCN set (AID 602276;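 active means inhibition at or above 50% at 10 µM; inactive means inhibition below 50%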;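 further: firefly luciferase from ISG56 promoter only with Renilla not read in this screen; 0% = Sendai virus plus DMSO and 100% = medium plus DMSO without virus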). The following applies: HEK293 RL24 IRF3 luciferase reporter, at 10 µM, stronger effect = higher value.
A short description of test [12]: inhibitors of poly I:C-induced TLR3 signaling, primary screen, cell-based, poly I:C stimulus, luciferase, 10K MLSCN set (AID 602277;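 active means inhibition of the reporter signal at or above 50%; inactive means inhibition below 50%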). The following applies: HEK293-TLR3 RL24 IRF3 luciferase reporter, at 10 µM, stronger effect = higher value. A general note: In a reporter assay the amount or activity of a reporter protein is the signal.
The mark [13] stands for this setting: measured here: cell density z-score.
Where [14] appears, read: measured here: nuclear c-Myc green intensity z-score.
Where [15] appears, read: measured here: nuclear pErk red intensity z-score, stronger effect = higher value.

Broadly, the inhibition is the relative decrease from the control value, in per cent.

The structures appear in SMILES notation. Several values for one entry are separate records, joined by “and”; a condition that tells them apart may be missing. Equal entries are not always repeated. Activity calls are given as the source filed them.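 How the source made its calls, unless noted: active means inhibition at or above 50% relative to wild type and mutant plate controls; inactive means inhibition below 50%.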

Dual specificity protein phosphatase 6 (Homo sapiens), sequence (Q16828 whole entry, looked up): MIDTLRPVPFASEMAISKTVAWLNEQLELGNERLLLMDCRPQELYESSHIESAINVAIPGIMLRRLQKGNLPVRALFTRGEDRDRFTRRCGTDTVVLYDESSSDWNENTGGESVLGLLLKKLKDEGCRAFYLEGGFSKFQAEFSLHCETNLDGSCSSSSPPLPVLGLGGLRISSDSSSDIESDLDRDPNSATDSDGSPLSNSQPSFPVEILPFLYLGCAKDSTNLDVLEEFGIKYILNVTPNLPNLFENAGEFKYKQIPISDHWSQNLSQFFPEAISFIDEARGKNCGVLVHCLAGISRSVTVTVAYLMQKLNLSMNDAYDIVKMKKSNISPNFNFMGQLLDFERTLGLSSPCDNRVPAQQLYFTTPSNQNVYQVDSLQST

Consider `CCOC(=O)CSc1nc(N)c2c3c(sc2n1)CCCC3`, for which the cell count in test [1] is 682. Besides, the inhibition in [1] is -4.4% (inactive); in test [3], 5.9% (inactive); in test [5], -3.95% (inactive); in test [10] it was -8.25% (inactive); in test [11], 12.5% (inactive); in test [12] it was 4.94% (inactive). In [2], the inhibition of aggregation is -8.1% (inactive). Further, the nuclei count in test [2] was 97.3%; in [3], 146%. The z-score is -0.0379 in test [4] (setting [13]), 1.11 in test [4] (setting [14]) and -0.851 in test [4] (setting [15]). The fluorescence slope in test [6] is -0.363 (inactive). The NADPH fluorescence slope in test [7] is -5.9e-05 (inactive). The slope in test [8] was 0.0064 (inactive). Further, in [9], the molecule was classed as inactive.
As to `NNC(=O)c1ccncc1`, the cell count in test [1] was found to be 640. Also, the inhibition in [1] is 1.1% (inactive); in [3], -58.5% (inactive); in test [5] it was 16.8% (inactive); in test [10], 2.05% (inactive); in [11], 13.6% (inactive); in test [12], 39.7% (inactive). In [2], the inhibition of aggregation is -3.3% (inactive). Also, the nuclei count in [2] is 113%; in [3], 126%. In addition, the z-score in test [4] (setting [13]) is 1.92; in [4] (setting [14]) it was 0.875; in test [4] (setting [15]) it was -1.14. Besides, the fluorescence slope in [6] is -0.467 (inactive). For the same molecule, the NADPH fluorescence slope in [7] was -6.4e-05 (inactive). Moreover, the slope in test [8] was 0.00499 (inactive). In [9], the result was inactive.
As to `Cn1cc(NC(=O)c2cc(NC(=O)c3cc(NC=O)cn3C)cn2C)cc1C(=O)NCCC(=N)N`, the cell count in [1] stood at 571. Besides, the inhibition in test [1] was -3.6% (inactive); in [3] it was -15.4% (inactive); in [5] it was -0.493% (inactive); in test [10], -16.5% (inactive); in [11], 19.8% (inactive); in test [12], 37.3% (inactive). Moreover, the inhibition of aggregation in [2] is -13.8% (inactive). The figures for the nuclei count in test [2] and in test [3] were 96.4% and 95.1%, respectively. Besides, the results for the z-score in test [4] (setting [13]), in test [4] (setting [14]) and in test [4] (setting [15]) were -1.3, 0.0863 and -0.177, respectively. Also, the fluorescence slope in test [6] was -0.499 (inactive). The NADPH fluorescence slope in test [7] is -3.2e-05 (inactive). For the same molecule, the slope in test [8] was 0.00517 (inactive). The molecule was classed as inactive in test [9].
Regarding `CN(C(=O)C(Cl)Cl)c1ccc(OC(=O)c2ccco2)cc1`, the cell count in test [1] came out at 579. The inhibition in test [1] is -1.8% (inactive); in [3], -123% (inactive); in [5], 15.3% (inactive); in [10], -2.16% (inactive); in test [11], 21.3% (inactive); in test [12] it was 44.8% (inactive). In addition, the inhibition of aggregation in test [2] was -17.3% (inactive). For the same molecule, the nuclei count in [2] came to 101%; in test [3], 112%. Further, the results for the z-score in test [4] (setting [13]), in test [4] (setting [14]) and in test [4] (setting [15]) were 0.253, -0.205 and -0.332, respectively. Also, the fluorescence slope in test [6] was -0.508 (inactive). Besides, the NADPH fluorescence slope in test [7] was -6.7e-05 (inactive). Besides, the slope in [8] is 0.00492 (inactive). Moreover, in test [9], the call was inactive.
Consider `CSc1ccccc1NC(=O)c1c(Br)cnn1C`, for which, in test [1], the cell count amounted to 559. The inhibition in test [1] was -4.3% (inactive); in [3], 26.1% (inactive); in [5] it was -2.47% (inactive); in [10], 4.29% (inactive); in [11] it was 5.4% (inactive); in test [12], 4.72% (inactive). In addition, the inhibition of aggregation in test [2] is 33.5% (active). Besides, the nuclei count in test [2] was determined as 58.2%; in test [3] it was 130%. For the same molecule, the results for the z-score in test [4] (setting [13]), in test [4] (setting [14]) and in test [4] (setting [15]) were -0.962, -0.8 and 0.479, respectively. In test [6], the fluorescence slope is -0.453 (inactive). The NADPH fluorescence slope in test [7] is -5.8e-06 (inactive). For the same molecule, the slope in [8] is 0.00569 (inactive). Also, the molecule was classed as inactive in [9].
For `CCSC(SCC)[C@H](O)[C@@H](O)[C@H](O)[C@H](O)CO`, the cell count in test [1] came out at 619. Also, the inhibition was -2.2% (inactive) in [1]; -75.4% (inactive) in test [3]; -4.44% (inactive) in test [5]; -8.68% (inactive) in [10]; 10.6% (inactive) in test [11]; 28.3% (inactive) in test [12]. The inhibition of aggregation in [2] was -0.2% (inactive). Also, the nuclei count came to 107% in test [2] and 116% in test [3]. Further, the z-score in test [4] (setting [13]) was -0.857; in test [4] (setting [14]), -0.361; in test [4] (setting [15]), -0.437. Moreover, the fluorescence slope in test [6] was -0.451 (inactive). The NADPH fluorescence slope in test [7] was 1.5e-05 (inactive). Also, the slope in [8] was 0.00559 (inactive). In addition, the molecule was called inactive in [9].
Regarding `CNCCC=C1c2ccccc2CCc2ccccc21`, in test [1], the cell count stood at 525. Besides, the inhibition in [1] is 0.8% (inactive); in [3] it was -20.7% (inactive); in test [5], -10.4% (inactive); in [10], 34% (inactive) and 30.7% (inactive); in test [11], 29.4% (inactive); in [12], 43.5% (inactive). For the same molecule, the inhibition of aggregation in [2] was 8% (inactive). Also, the nuclei count in [2] came to 77%; in test [3], 117%. Moreover, the z-score in test [4] (setting [13]) is -0.881; in [4] (setting [14]), -0.123; in test [4] (setting [15]), 2.59. The fluorescence slope in test [6] is -0.521 (inactive). Further, the NADPH fluorescence slope in [7] is -4.9e-05 (inactive). For the same molecule, the slope in test [8] is 0.00426 (inactive). Besides, the call in test [9] was inactive.
As for `CC(=O)OC(C)C[N+](C)(C)C` (stereo not given), in [1], the cell count turned out to be 551. Besides, the inhibition in test [1] was 2.7% (inactive); in [3], -37.2% (inactive); in [5] it was 5.42% (inactive); in [10], 4.19% (inactive) and 8.31% (inactive); in [11], 8.52% (inactive); in test [12] it was 29.7% (inactive). The inhibition of aggregation in [2] is -10.4% (inactive). Also, the nuclei count in test [2] amounted to 93.2%; in test [3], 109%. Besides, the z-score in test [4] (setting [13]) is -0.162; in test [4] (setting [14]) it was 0.661; in [4] (setting [15]) it was -1.46. Also, in test [6], the fluorescence slope is -0.469 (inactive). Further, in [7], the NADPH fluorescence slope is -5.5e-06 (inactive). In [8], the slope was 0.0149 (active). Further, in [9], the result was inactive.
In the case of `CCN(CC)S(=O)(=O)c1cccc2c(N(C)C)cccc12`, the cell count in [1] was determined as 503. Besides, the inhibition in [1] was -2.1% (inactive); in [3], -84.9% (inactive); in test [5], 0.671% (inactive); in [10], 25.1% (inactive); in test [11], -4.35% (inactive); in [12], -4.09% (inactive). Further, the inhibition of aggregation in [2] is 14.8% (inactive). In addition, the values for the nuclei count in test [2] and in [3] were 95.3% and 128%, respectively. Moreover, the z-score in test [4] (setting [13]) was 0.324; in test [4] (setting [14]), -0.162; in test [4] (setting [15]) it was 1.65. Besides, the fluorescence slope in test [6] was -0.177 (active). Besides, the NADPH fluorescence slope in [7] is -1.3e-05 (inactive). Besides, the slope in test [8] is 0.00311 (inactive). In addition, the call in [9] was inactive.
On to `CCOC(=O)CSC1=C(C#N)C(=O)NC(c2ccc(OC)c(OC)c2)S1` (stereo not given), for which, in test [1], the cell count turned out to be 561. For the same molecule, the inhibition in [1] is -4.2% (inactive); in test [3] it was -41.1% (inactive); in test [5], -13.3% (inactive); in test [10], -1.59% (inactive); in test [11], 12% (inactive); in test [12], 11.8% (inactive). Also, the inhibition of aggregation in test [2] is 12.1% (inactive). Also, the results for the nuclei count in [2] and in [3] were 88.7% and 135%, respectively. The z-score in test [4] (setting [13]) is -1.42; in test [4] (setting [14]), 2.48; in [4] (setting [15]), 0.606. In addition, in [6], the fluorescence slope is -0.509 (inactive). The NADPH fluorescence slope in [7] is -5e-05 (inactive). In addition, the slope in test [8] is 0.00555 (inactive). Moreover, the result in test [9] was inactive.
